Records with an inconclusive call do not appear. Active and inactive are the calls of the source. Unless noted, calls follow the shape of the full dose curve.
biological target: Vitamin D3 receptor (Homo sapiens) (UniProt P11473); assay: qHTS assay to identify small molecule agonists of the vitamin D receptor (VDR) signaling pathway (AID 743222); conditions: HEK293T VDR-UAS-bla, beta-lactamase FRET ratio, 16 h; series mostly up to 63.5 µM; activation: at the top concentration
Outline: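 VDR-bla cells were seeded, left 4 h, treated with compounds in DMSO for 16 h, incubated 2 h at RT with B/G FRET substrate, and read for fluorescence.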
% is scaled to controls: 0 for no effect and ±100 for the full control effect.

Chain of Vitamin D3 receptor (Homo sapiens) (P11473 whole entry, looked up): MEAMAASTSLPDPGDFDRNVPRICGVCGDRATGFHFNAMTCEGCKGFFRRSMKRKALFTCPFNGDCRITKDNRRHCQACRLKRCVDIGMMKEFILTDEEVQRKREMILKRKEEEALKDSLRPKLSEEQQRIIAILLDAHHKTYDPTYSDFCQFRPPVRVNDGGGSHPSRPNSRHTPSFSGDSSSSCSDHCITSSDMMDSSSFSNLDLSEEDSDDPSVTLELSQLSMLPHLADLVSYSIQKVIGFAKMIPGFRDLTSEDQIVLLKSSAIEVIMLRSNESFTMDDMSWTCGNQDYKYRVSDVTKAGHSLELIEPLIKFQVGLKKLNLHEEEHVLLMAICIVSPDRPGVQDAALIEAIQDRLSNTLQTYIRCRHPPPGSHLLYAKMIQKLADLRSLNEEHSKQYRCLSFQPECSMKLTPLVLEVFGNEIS

SMILES | activation
NS(=O)(=O)c1ccccc1OC(F)(F)F | -0.681% (inactive)
C[C@@H]1C[C@H]2[C@@H]3C[C@H](F)C4=CC(=O)C=C[C@]4(C)[C@@]3(F)[C@@H](O)C[C@]2(C)[C@@]1(O)C(=O)CO | -9.94% (inactive)
CC(=O)OCC(=O)[C@@]1(O)[C@H](OC(C)=O)C[C@H]2[C@@H]3CCC4=CC(=O)C=C[C@]4(C)[C@@]3(F)[C@@H](O)C[C@@]21C | -5.87% (inactive)
COCCOCCOCCOC | -2.28% (inactive)
C=COCCOCCOC=C | -1.55% (inactive)
C[N+](C)(C)CC(O)CCl (centres undefined) | -1.31% [at 81.1 µM] (inactive)
CCCCCCCCCCCCC | -1.37% (inactive)
C/C=C(\C)C(=O)OCC/C=C\CC | -0.204% (inactive)
CNC(=O)NC | 3.59% [at 81.1 µM] (inactive)
O=S(=O)(O)CCO | -7.37% [at 81.1 µM] (inactive)
FC(F)(F)c1ccc(Cl)cc1Cl | -6.14% (inactive)
CCCCCCCCCCCCCC(=O)OC | 6.63% (inactive)
C[C@H]1O[C@H](O[C@H]2[C@H](O)[C@@H](O)[C@@H](O[C@H]3[C@H](O)[C@@H](O)[C@H](O)O[C@@H]3CO)O[C@@H]2CO)[C@H](O)[C@@H](O)[C@@H]1N[C@H]1C=C(CO)[C@@H](O)[C@H](O)[C@H]1O | 8.75% (inactive)
CC(=O)Nc1ccc(C)cc1 | 3.22% (inactive)
C=CC(C)(O)CC/C=C(\C)CC (centres undefined) | 2.84% (inactive)
O=C(O)c1c(Cl)ccc(Cl)c1Cl | 0.472% (inactive)
CC(C)COC(=O)COc1ccc(Cl)cc1Cl | 0.167% (inactive)
CNC(=O)C(c1ccccc1)c1ccccc1 | 8.89% (inactive)
C=C[C@@H](C)CCC=C(C)C | 6.14% (inactive)
NC(=O)NC(=O)Cc1ccccc1 | 0.23% (inactive)
c1ccccc1 | -7.52% (inactive)
NC(=O)NNC(N)=O | 7.03% (inactive)
Cc1cc(O)c2c(c1)C(=O)c1cccc(O)c1C2=O | -9.08% (inactive)
CN(C)CCOCCN(C)CCO | -3.17% (inactive)
CC(C)(CO)[C@@H](O)C(=O)NCCCO | 2.94% (inactive)

biological target: Vitamin D3 receptor (Homo sapiens) (UniProt P11473); assay: qHTS assay to identify small molecule antagonists of the vitamin D receptor (VDR) signaling pathway (AID 743223; active = well fitted inhibition curve with a large enough effect in the signal ratio in the repeat runs, not every such curve was filed as active; the % refers to the signal ratio); conditions: VDR-UAS-bla HEK293T, beta-lactamase FRET ratio, 16 h; series mostly up to 61 µM; activity change, negative = inhibition: at the top concentration
Outline: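 Beta-lactamase activity in VDR-bla cells is measured by FRET substrate fluorescence (2 h, room temperature) after cells spend 16 h at 37C with test compound and 3 nM final 1alpha,25-dihydroxyvitamin D3.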

SMILES | activity change, negative = inhibition
NS(=O)(=O)c1ccccc1OC(F)(F)F | 2.87% (inactive)
C[C@@H]1C[C@H]2[C@@H]3C[C@H](F)C4=CC(=O)C=C[C@]4(C)[C@@]3(F)[C@@H](O)C[C@]2(C)[C@@]1(O)C(=O)CO | 1.75% (inactive)
CC(=O)OCC(=O)[C@@]1(O)[C@H](OC(C)=O)C[C@H]2[C@@H]3CCC4=CC(=O)C=C[C@]4(C)[C@@]3(F)[C@@H](O)C[C@@]21C | -13.3% (inactive)
COCCOCCOCCOC | -5.86% (inactive)
C[N+](C)(C)CC(O)CCl (centres undefined) | 6.72% [at 78.8 µM] (inactive)
C/C=C(\C)C(=O)OCC/C=C\CC | 2.45% (inactive)
CNC(=O)NC | 3.47% [at 78.8 µM] (inactive)
CC1CCC(C(C)(C)S)C(=O)C1 (centres undefined) | 5.2% (inactive)
CC(=O)N1CCN(c2ccc(O)cc2)CC1 | 15.6% (inactive)
O=S(=O)(O)CCO | 8.13% [at 78.8 µM] (inactive)
FC(F)(F)c1ccc(Cl)cc1Cl | 1.59% (inactive)
Nc1nc(=O)n([C@@H]2O[C@H](CO)[C@@H](O)[C@@H]2F)cc1I | -3.86% (inactive)
C[C@H]1O[C@H](O[C@H]2[C@H](O)[C@@H](O)[C@@H](O[C@H]3[C@H](O)[C@@H](O)[C@H](O)O[C@@H]3CO)O[C@@H]2CO)[C@H](O)[C@@H](O)[C@@H]1N[C@H]1C=C(CO)[C@@H](O)[C@H](O)[C@H]1O | -6.97% (inactive)
CC(=O)Nc1ccc(C)cc1 | -2% (inactive)
C=CC(C)(O)CC/C=C(\C)CC (centres undefined) | -16.3% (inactive)
CC(C)COC(=O)COc1ccc(Cl)cc1Cl | 8.84% (inactive)
CNC(=O)C(c1ccccc1)c1ccccc1 | -13.2% (inactive)
C=C[C@@H](C)CCC=C(C)C | 7.26% (inactive)
NC(=O)NC(=O)Cc1ccccc1 | 3.85% (inactive)
CCCCCCCCCCCCOC(C)=O | 11.3% (inactive)
c1ccccc1 | 2.1% (inactive)
Cc1cc(O)c2c(c1)C(=O)c1cccc(O)c1C2=O | 14.9% (inactive)
CN(C)CCOCCN(C)CCO | -2.08% (inactive)
CC(C)(CO)[C@@H](O)C(=O)NCCCO | 4.6% (inactive)

Reference: PubChem BioAssay (Tox21)
